# Measurements as given in PubChem BioAssay (NCATS).
# Several values for one entry are separate records, joined by “and”; a condition that tells them apart may be missing. Equal values may be shown once. Inconclusive results are not listed. Activity calls are given as the source filed them. Calls follow the shape of the dose curve; as a rule, active = well fitted cell-killing curve with a large enough effect; inconclusive = small, poorly fitted or top-dose-only effect, or effect the other way; inactive = no such curve, though single readings can be large or run the other way.
# Test: Viability qHTS for spleen associated tyrosine kinase inhibitor (SYKi) drug resistant MV4-11 cells (AID 1963824); also: nearly all actives have a fitted effect of over 35% in size
# Details: SYKi-resistant MV4-11 viability, CellTiter-Glo, 72 h; series mostly up to 45 µM; viability, % of control: at the top concentration
# Summary of the method: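 CellTiter-Glo luminescence, read 10 min after reagent addition, reports viability after a 72 hr compound exposure. Cells are an MV4-11 line made resistant to SYK inhibition, seeded at 500 per well onto compound-containing plates.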
# Potency is read from the fitted curve at half-maximal effect.
Compound,"viability, % of control",Potency
C/C=C/c1ccc(O)c(OC)c1,73.1% (inactive),–
CC(COc1ccccc1)NC(C)C(O)c1ccc(O)cc1 (stereo not given),66.9% (inactive),–
CCN(CC)CCOC(=O)C(c1ccccc1)C1CCCCC1 (stereo not given),1.52% (inactive),–
CC(C)Nc1cccnc1N1CCN(C(=O)c2cc3cc(NS(C)(=O)=O)ccc3[nH]2)CC1,68.4% (inactive),–
CCNC(=O)Nc1ncc(-c2cc(-c3c(C)cc(OC)cc3C)nc(-c3cnccn3)n2)s1,72.6% (inactive),–
CC(=O)Oc1cc(C(C)C)c(OCCN(C)C)cc1C,86.5% (inactive),–
Nc1ccc(C(=O)NCC(=O)O)cc1,78.1% (inactive),–
Cc1ccc2cc(-c3c(C)ccc(C(=O)c4c(-c5ccccc5)n(C)n(-c5ccccc5)c4=O)c3N)ccc2n1,–,9.34 µM (active)
C[C@]12CCC(=O)C=C1CC[C@@H]1[C@@H]2[C@@H](O)C[C@@]2(C)[C@H]1CC[C@]2(O)C(=O)COC(=O)CCC(=O)O,103% (inactive),–
CC(C)(O)CC[C@@H](O)[C@](C)(O)[C@H]1CC[C@@]2(O)C3=CC(=O)[C@@H]4C[C@@H](O)[C@@H](O)C[C@]4(C)[C@H]3CC[C@]12C,82.2% (inactive),–
CCCCOC(=O)CC(CC(=O)OCCCC)(OC(C)=O)C(=O)OCCCC,84.9% (inactive),–
COC(C)(C)CCn1nc(Nc2c(C)cccc2C)c2cnc(Nc3ccc(OCCN4CCCC4)c(F)c3)nc21,–,1.03 µM (active) and 1.66 µM (active)
CC(=O)[C@]1(O)Cc2c(O)c3c(c(O)c2[C@@H](O[C@H]2C[C@H](N)[C@H](O)[C@H](C)O2)C1)C(=O)c1ccccc1C3=O,–,119 nM (active) and 83.3 nM (active)
COc1ccc(S(=O)(=O)N2CCc3cccc(-c4ccncc4)c32)cc1,–,0.833 µM (active)
C[C@]12CCC3=C4CCC(=O)C=C4CC[C@H]3[C@@H]1CC[C@@]2(O)CC#N,87.3% (inactive),–
C=C1C[C@H]2C=Nc3cc(OCCCOc4cc5c(cc4OC)C(=O)N4CC(=C)C[C@H]4C=N5)c(OC)cc3C(=O)N2C1,4.35% (inactive),–
NCC1CCC(C(=O)Oc2ccc(CCC(=O)O)cc2)CC1 (stereo not given),95.5% (inactive),–
CN(C)CCOc1ccc(-c2nc(-c3ccc4c(c3)CC/C4=N\O)c(-c3ccncc3)[nH]2)cc1,–,5.9 µM (active)
CC(C)Oc1ccc(-c2nn([C@@H](C)c3oc4ccc(F)cc4c(=O)c3-c3cccc(F)c3)c3ncnc(N)c23)cc1F,–,11.8 µM (active)
CCCCCN(CCCOC)C(=O)C(CCC(=O)O)NC(=O)c1ccc(Cl)c(Cl)c1 (stereo not given),67.8% (inactive),–

Compound,"viability, % of control",Potency
CCC(CC)CC1(C(=O)Nc2ccccc2SC(=O)C(C)C)CCCCC1,91.4% (inactive),–
Cc1nc2cccc(N)c2c(=O)n1C1CCC(=O)NC1=O (stereo not given),91.9% (inactive),–
c1ccc(CN(CC2=NCCN2)c2ccccc2)cc1,87.9% (inactive),–
COc1ccc(S(=O)(=O)Nc2cc(-c3csc(C#N)c3)ccc2C)cc1,–,0.0934 µM (active)
CN1C(=O)N[C@H](Cc2c[nH]c3c(Cl)cccc23)C1=O,70% (inactive),–
CC[C@@H](C)Nc1cc(C(=O)NC2CC3CCC(C2)N3c2ccc(C(=O)C3CC3)cn2)c(C)cc1C(N)=O (stereo not given in full),–,0.0206 µM (active)
C[C@@H]1N=C(N)NC(N(C)C)=N1,–,inactive
NCC1CCC(C(=O)O)CC1 (stereo not given),91.6% [at 17.3 µM] (inactive),–
O=C(OCCN1CCOCC1)c1cccnc1Nc1cccc(C(F)(F)F)c1,64.2% (inactive),–
NC(=O)c1ncn([C@@H]2O[C@H](CO)[C@@H](O)[C@H]2O)c1N,117% (inactive),–
CO/N=C(\C(=O)O)c1csc(NC(=O)CCl)n1,96.5% (inactive),–
O=C1CC(c2c[nH]c3ccc(F)cc23)C(=O)N1 (stereo not given),81.4% (inactive),–
COc1cc(C(=O)NC(N)=Nc2ccc(C)c(NC(=O)c3ccc(-c4ccccc4)cc3)c2)cc(OC)c1OC,–,8.33 µM (active)
CC1(C)OC(=O)NC1=O,81.9% (inactive),–
CC[C@]12C=CCN3CC[C@@]4(c5cc([C@@]6(C(=O)OC)C[C@H]7C[C@@H](C(C)(F)F)CN(Cc8c6[nH]c6ccccc86)C7)c(OC)cc5N(C)[C@H]4[C@@](O)(C(=O)OC)[C@@H]1OC(C)=O)[C@@H]32,–,0.0494 µM (active)
Cc1ccc(S(=O)(=O)Cc2nc(-c3ccc(C(=O)NCc4cccnc4)cc3)oc2C)cc1,–,0.0105 µM (active)
CC1=C(C/C=C(\C)CCC[C@H](C)CCC[C@H](C)CCCC(C)C)C(=O)c2ccccc2C1=O,72.4% (inactive),–
O=C1OC(OC(=O)c2cccnc2Nc2cccc(C(F)(F)F)c2)c2ccccc21 (stereo not given),76.3% (inactive),–
CC(C)(C)c1ccc(O)c(O)c1,–,6.11 µM (active)
CC(=O)OCC(=O)[C@@]1(O)CC[C@H]2[C@@H]3CCC4=CC(=O)CC[C@]4(C)[C@H]3C(=O)C[C@@]21C,102% (inactive),–
